Results filed as inconclusive are left out. Active and inactive are the calls of the source. Rule for the calls: active = hit-call score of the fitted dose curve at least 0.9, where 1 is the maximum; inconclusive = response in the unintended direction; inactive = score below 0.9.

A short description of one assay: IUF_NPC5_oligodendrocyte_differentiation_120hr: Leibniz Research Institute for Environmental Medicine (IUF) 120-hour Oligodendrocyte Differentiation Assay (NPC5) (AID 2284304).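 Note: share of O4-positive cells among Hoechst nuclei found by CNN image analysis.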 In outline: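 Human primary NPC neurospheres migrating and differentiating on laminin for 120 h under continuous compound exposure (serial dilution, solvent control). Endpoint: percent O4+ oligodendrocytes among Hoechst nuclei, detected by CNN image analysis, with DMSO as negative control.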
In the case of `CC1=C(/C=C/C(C)=C/C=C/C(C)=C/C(=O)O)C(C)(C)CCC1`, the call was inactive.
As to `CC#C[C@]1(O)CC[C@H]2[C@@H]3CCC4=CC(=O)CCC4=C3[C@@H](c3ccc(N(C)C)cc3)C[C@@]21C`, the compound was classed as inactive.
On to `CN1CCC[C@H]1c1cccnc1`, for which the call was inactive.

A further assay can be described thus: IUF_NPC4_neurite_area_120hr: Leibniz Research Institute for Environmental Medicine (IUF) 120-hour Neuronal Morphology Assay for Neurite Area (NPC4) (AID 2284305). Put shortly:
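Neurite area is read out as the mean pixel area, excluding nuclei, of skeletonized TUBB3-positive neurons imaged after 120 h. Primary human neural progenitor spheres differentiated on poly-D-lysine/laminin with compound present from day 0. Activity was referenced to DMSO controls.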
`CC1=C(/C=C/C(C)=C/C=C/C(C)=C/C(=O)O)C(C)(C)CCC1`: the outcome was inactive.
Still for that read-out and setting: in the case of `CC#C[C@]1(O)CC[C@H]2[C@@H]3CCC4=CC(=O)CCC4=C3[C@@H](c3ccc(N(C)C)cc3)C[C@@]21C` it was “inactive”.
Still for that read-out and setting: the entry for `CN1CCC[C@H]1c1cccnc1` is “inactive”.

The next assay can be described thus: IUF_NPC2-5_cytotoxicity_72hr: Cytotoxicity Assessment at 72 hours in the Leibniz Research Institute for Environmental Medicine (IUF) Neural Progenitor Cell Migration and Differentiation Assay for Cytotoxicity (NPC2-5) (AID 2284306).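 Note: LDH release into supernatant measured by resorufin fluorescence marking membrane damage.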 On the procedure:
IUF_NPC2-5 is a cell-based, multiplexed assay that uses hNPC, a human primary neural progenitor cells, with measurements taken at 72 or 120 hours after chemical dosing in a 96-well plate. Human neural progenitor cells (hNPC) are generated from human fetal brain cortex at gestational week (GW) 16-19. In the neural progenitor cell migration and differentiation assay (NPC2-5), hNPCs grown as spheres are plated on an extracellular matrix and migrate and differentiate out of the sphere core. The processes radial glia migration, neuronal and oligodendrocyte migration as well as neuronal differentiation, neuronal morphology and oligodendrocyte differentiation are studied using automated phase contrast imaging and automated fluorescence imaging in combination with high content image analysis. In parallel, the cell viability is assessed using an alamar blue viability assay and the cytotoxicity using a lactate dehydrogenase dependent membrane integrity assay.IUF_NPC2-5_cytotoxicity_72hr is one of 12 assay components measured from the IUF_NPC2-5 assay. It is designed to measure the cytotoxicity at 72 hr as assessed by membrane integrity related to the LDH dependent reduction of resazurin to resorufin in the supernatant of each well. The cytotoxicity is measured as fluorescence signal (relative fluorescence unit) in a multiplate reader. Data from the IUF_NPC2-5_cytotoxicity_72hr component was analyzed at the endpoint IUF_NPC2-5_cytotoxicity_72hr in the positive analysis fitting direction relative to the dynamic range and baseline of activity. Using a type of viability reporter, gain-of-signal activity can be used to understand cytotoxicity effects.
Culture protocol: After the cell expansion period the cells are cultured for up to four weeks in which they are passaged every week as described in 3.6. […] Therefore, half of the test condition solution (e.g. solvent control or compound dilution) is replaced by freshly prepared test condition solution.Test Method: Migration distance and cytotoxicity is determined after 72 hours based on brightfield images of each well. […]
In the case of `CC1=C(/C=C/C(C)=C/C=C/C(C)=C/C(=O)O)C(C)(C)CCC1`, the result was inactive.
The same measure, in the same setting: the entry for `CC#C[C@]1(O)CC[C@H]2[C@@H]3CCC4=CC(=O)CCC4=C3[C@@H](c3ccc(N(C)C)cc3)C[C@@]21C` is “inactive”.
The same measure, in the same setting: the entry for `CN1CCC[C@H]1c1cccnc1` is “inactive”.

Another assay can be described thus: IUF_NPC2-5_cytotoxicity_120hr: Cytotoxicity Assessment at 120 hours in the Leibniz Research Institute for Environmental Medicine (IUF) Neural Progenitor Cell Migration and Differentiation Assay (NPC2-5) (AID 2284307). In outline: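 Fluorescence (RFU) from LDH-driven resazurin reduction in medium supernatants measured loss of membrane integrity after 120 h of compound exposure of differentiating primary human neural progenitor spheres on an extracellular matrix.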
In the case of `CC1=C(/C=C/C(C)=C/C=C/C(C)=C/C(=O)O)C(C)(C)CCC1`, the result was inactive.
Turning to `CC#C[C@]1(O)CC[C@H]2[C@@H]3CCC4=CC(=O)CCC4=C3[C@@H](c3ccc(N(C)C)cc3)C[C@@]21C`, the compound was called inactive.
As for `CN1CCC[C@H]1c1cccnc1`, the outcome was inactive.

The values above are taken from PubChem BioAssay (EPA / NIEHS).
